We go through 96 compounds from ChEMBL document CHEMBL4513216, “Probing the Open Global Health Chemical Diversity Library for Multistage-Active Starting Points for Next-Generation Antimalarials” (ACS Infect Dis, 2020).

The campaign covered roughly 65,000 compounds. About 2,100 (3.2%) showed an effect of 50% or more. The median lay at about -52%. The full list was thinned out, with strong results kept by preference.

In the test the test system is Plasmodium falciparum. Description: Screen against P. falciparum Asexual Blood Stage (ABS), at 5uM. The format is functional, Dd2. The conditions noted are these: tested at 5 uM.
For the compound `Cc1ncsc1CN1CCO[C@H]2[C@H](Oc3ccccn3)CC[C@@H]21`, the INHIBITION is on record as -24.4%.
The same measure for `CCC12CN3CC(CC)(CN(C1)C3c1[nH]c(=O)[nH]c(=O)c1C)C2=O` (stereo unspecified): -87.1%; for `CCOC(=O)[C@@H]1[C@@H](c2ccccc2)CN2CCN(C(=O)C3CC3)C[C@H]12`: -91.7%.
Turning to `c1cc(CN2CCO[C@@H]3CNC[C@@H]32)co1`, the INHIBITION is -38.2%.
The same measure for `COc1cc(C2c3c(n[nH]c3C)N=C3COC(=O)C32)cc(Br)c1O` (stereo unspecified): 91%.
The same measure for `COc1cc(C2SCC(=O)Nc3n[nH]cc32)cc(OC)c1O` (stereo unspecified): -36%; for `CCOc1c(Br)cc(C2c3c(n[nH]c3C)N=C3COC(=O)C32)cc1OC` (stereo unspecified): 81.1%.
For `c1ccc(CN2CCO[C@H]3[C@H](OCCN4CCCC4)CC[C@@H]32)nc1` the value was 30%; for `CN1CCN(C[C@H]2CN3CC[C@H]2C[C@@H]3CNC(=O)c2ccco2)CC1`, -59.7%.
In the case of `O=C1CO[C@@H]2CN(Cc3ccncc3)C[C@H]2N1Cc1ccncc1`, the INHIBITION is reported as -52.2%.
For `CC(C)NC1CC2(CCNCC2)c2cc(F)ccc21` (stereo unspecified) the value was 11.4%; for `CCC1=N[C@@]2(CC[C@@H]3CN(CC)C[C@@H]32)C(=O)N1C`, -47.6%; for `Cc1cc(N(C)C)cc(C2CCN(S(=O)(=O)c3cccs3)C2)n1` (stereo unspecified), 84.1%.
For `Cc1nc(CO[C@@H]2CC[C@H]3[C@H]2OCCN3Cc2cccnc2)cs1` the value was -22.1%; for `CC(C)(C)C(=O)NS(=O)(=O)c1ccc(C#N)c(C(F)(F)F)c1`, -87.2%; for `CCN1C[C@@H]2[C@@H](OC)CCN(C(=O)Cc3ccsc3)[C@@H]2C1`, 60%.
In the case of `CC(C)CNC(=O)N1CCOC2(CCNCC2)C1`, the INHIBITION is -53.6%.
On to `CC(C)C[C@H](N)COc1cccc(F)c1Oc1cccc(Cl)c1`, for which the INHIBITION came out at 85.5%.
The same measure for `CCN1CCN(Cc2nc(CC(C)C)no2)CC1`: 34.7%.
For `c1coc(CNc2ncc3c(n2)C2(CCNC2)COC3)c1` (stereo unspecified), the INHIBITION is -66%.
`COC(=O)c1cc(OCC2CCC2)cc(C(=O)N[C@@H]2CNCC[C@H]2O)c1`: the INHIBITION came to 90.1%.
The same measure for `Cc1ccc2[nH]c(-c3cn(C4CCNCC4)nn3)nc2c1C`: 85.5%.
For `CC[C@H]1CN2CC[C@H]1C[C@@H]2CNC(=O)NC1CCCCC1` the value was -27.6%; for `CC1=N[C@@]2(CC[C@@H]3CNC[C@@H]32)C(=O)N1CC(C)C`, -138%.
The same measure for `Cc1noc(C)c1CN1CC2(CCCCN2C)CC1=O` (stereo unspecified): -15.4%; for `CN1CC=C(c2noc(CCC(=O)N3CCc4ccccc43)n2)CC1`: -88.8%; for `CNC(=O)[C@@H]1C[C@H]2CN(c3ncccn3)C[C@H]2N1C(C)C`: -98%.
On to `Cc1ccccc1CNC(Cn1cncn1)c1ccccc1` (stereo unspecified), for which the INHIBITION is recorded as -47.8%.
For `CN(Cc1n[nH]c2c1CCCC2)c1nc(C2CC2)nc2c1CCNCC2` the value was 89.5%; for `Cc1cccc(CN2C[C@@H](NC(=O)C3CC3)[C@H]3OCCC[C@H]32)n1`, -83.3%.
For `COc1cccc(CNC(CN2CCN(C)CC2)c2ccccc2)c1` (stereo unspecified) the value was 82%; for `CCO[C@H]1CN(CC2CC2)[C@@H]2CCCO[C@H]12`, -82.9%.
As to `CN(c1ncccc1C#N)C1CCN(CCc2ccccn2)CC1`, the INHIBITION is reported as 20.6%.
The same measure for `O=C(N1CCCO1)[C@@]12CCO[C@@H]1CCN(Cc1ccccn1)C2`: -110%; for `c1ccc(CN2C[C@@H]3COC[C@]3(COCc3ccncc3)C2)nc1`: -47.9%; for `Cc1cc(C)nc(-n2nc(C)c3c2NC(=O)CSC3c2cnn(C)c2)n1` (stereo unspecified): -48.5%.
The same measure for `O=C1CC[C@H]2[C@@H](CCN2Cc2ccco2)N1`: -46.7%; for `CC(C)CN1CCCC1c1ccc(C(=O)Nc2cccnc2)s1` (stereo unspecified): 87.5%; for `Cc1cccc(C)c1NC(=O)CNC(C)Cc1ccsc1` (stereo unspecified): 29.6%.
The same measure for `NCC1(c2cccc(C(F)(F)F)c2)CC1`: -97.7%.
Consider `Cc1ccccc1OCC(=O)N1CCN(C2CCOC2=O)CC1` (stereo unspecified), for which the INHIBITION is given as -28.3%.
The same measure for `Cc1nn(-c2ncccn2)c2c1C(c1cnn(C)c1C)SCC(=O)N2` (stereo unspecified): -1.18%; for `COc1cccc([C@@H]2CCN(Cc3cn(C)c4ccccc34)C[C@H]2O)c1`: 78%.
In the case of `Cc1nc(C)c(CC(=O)N2CCCN(CC3CC3)C(C(C)C)C2)c(=O)[nH]1` (stereo unspecified), the INHIBITION is -23.8%.
Turning to `Cc1ccc(CN2CCC3(CC2)C(=O)Nc2ccccc23)s1`, the INHIBITION came to 46.9%.
As to `c1ccc(CN2C[C@H]3CCC[C@@]3(COCC3CCOCC3)C2)nc1`, the INHIBITION amounted to -45.1%.
The same measure for `Cc1cc(CN2CCC(CNS(=O)(=O)c3ccccc3F)CC2)c(C)o1`: 79.2%; for `Cc1nc(CN2CC[C@H]3C[C@H](c4ccncn4)O[C@@H]3C2)cs1`: -62.5%.
For `Oc1cccc2ccc(CN3CCC4(CCNCC4)C3)nc12` the value was 89.9%; for `FC(F)CNc1cnc(C2CCNCC2)cn1`, -139%.
As for `CC(C)Nc1cc(-c2c[nH]nc2C2CCN(C(=O)C3CC3)C2)ccn1` (stereo unspecified), the INHIBITION is given as 80.9%.
The same measure for `COCCN1C[C@@H](C)[C@@]2(COCCN(C(=O)c3ccno3)C2)C1`: -103%.
The same measure for `Cc1cc(CN2CCC(CNS(=O)(=O)c3ccc(Br)s3)CC2)c(C)o1`: 91.6%; for `Cc1cccc(C2(NCCCS(C)(=O)=O)CCCC2)c1`: 88.9%; for `COc1cccc(CN(C)C(C)c2ccco2)c1OCCn1ccnc1` (stereo unspecified): 71.8%.
The same measure for `Fc1ccc(F)c(CN2CCC(c3cc4ncccc4cn3)CC2)c1`: 76%; for `Fc1cccc(O[C@@H]2C[C@H]3CN(Cc4ccccn4)CCN3C2)c1`: -29.8%; for `CN1CCN(c2ccc(F)cc2C(N)=O)CC1`: -105%.
With `Cn1cncc1CN1C[C@@H]2OCCN(c3ncccn3)[C@@H]2C1`, the INHIBITION is listed as -99.1%.
As for `Cc1cc(C)c(CNc2nc3ccccc3cc2CO)c(=O)[nH]1`, the INHIBITION is given as 21.9%.
The same measure for `CN(C)CCN(Cc1ccco1)C(=O)Cc1cn2ccsc2n1`: -5.56%; for `COC(=O)NCCC(=O)NC(C)Cc1ccccc1Br` (stereo unspecified): -138%.
The same measure for `Cc1cc(N(C)CCOc2ccccc2F)nc(N)n1`: 85.3%; for `CN(C)C[C@@H]1C[C@@H]2CN(c3ncc(F)cn3)CC[C@@H]2N1C`: 12.3%; for `N#Cc1ccc(OC[C@]23COC[C@H]2CN(Cc2ccoc2)C3)nc1`: -15.7%.
For `Cc1cc(Cl)ccc1C(=O)C1CCCN(Cc2cnc(N(C)C)s2)C1` (stereo unspecified) the value was -28.8%; for `O[C@]12CCNC[C@H]1CN(c1ccnc3ccccc13)CC2`, 92%; for `CN1CCN(c2ncc(CNCCCc3cccc(F)c3)cn2)CC1`, 71.5%.
For the compound `COCc1cncc2c1CCN(Cc1ccccn1)C2`, the INHIBITION is reported as -65.2%.
The same measure for `Cc1nc(CN2CCOCC3(CCN(c4ccccn4)C3)C2)cs1` (stereo unspecified): 0.814%; for `CN1CCC2(CC1)C(=O)N(c1cccnc1)c1ccc(F)cc12`: 59.5%; for `Cc1cccc(Nc2cccc(C3CCCN(Cc4ncc[nH]4)C3)n2)n1` (stereo unspecified): 89.4%.
For `O=C1CC[C@@H]2[C@@H](CCN2Cc2ccccn2)N1CC1CC1` the value was -65.4%; for `Cc1nc(CN2CCCC3(CCN(c4cccnc4)C3=O)C2)cs1` (stereo unspecified), -34.3%.
The same measure for `CN(C)C(=O)C1CCC2(CCNCC2)C1` (stereo unspecified): -63%; for `c1ccc(NC[C@@H]2CCC[C@@H]3CN(Cc4cccnc4)C[C@@H]32)nc1`: 75%; for `CN1C(=O)CCC12CCCN(Cc1nccs1)C2` (stereo unspecified): -74.2%.
With `Brc1ccc(C2(CNCc3cc[nH]c3)CCOCC2)cc1`, the INHIBITION is 74.5%.
The same measure for `NCC1(c2cccc(C(F)(F)F)c2)CCC1`: 26.1%.
The same measure for `CN(CCO)C[C@@H]1CN(Cc2ccccc2-c2ccccc2)C[C@@H]1CO`: 87.6%.
For `O=C([C@H]1C[C@H]2OCC[C@H]2N(Cc2ccncc2)C1)N1CCCCO1` the value was -62.9%; for `CN1CCN(Cc2cccnc2)Cc2cccnc21`, -65.7%; for `COc1ccc(CC(C)(O)CNC(=O)c2cccs2)cc1` (stereo unspecified), 89.1%.
Take `FC1(F)CCN(Cc2cccnc2)CC12CCN(c1ccccc1)C2` (stereo unspecified): the INHIBITION is reported as 85.3%.
The same measure for `CC(=O)N1CC[C@H]2N(C)CC[C@@]2(C(=O)Nc2cccnc2)CC1`: -36%.
In the case of `COC[C@H](C)Nc1cc(C)c2ccc(SC)cc2n1`, the INHIBITION was 75.5%.
For `CN1CCN(Cc2cccc(C#N)c2)Cc2cccnc21` the value was -71%.
The same measure for `CN(C)CCNC(=O)c1ccn(-c2ccc3ccccn23)n1`: 84%.
`Cc1c(CC(=O)N2CCN(C(C)C)CC2)nnn1-c1ccccc1`: the INHIBITION was -40.6%.
For `NC(=O)CN1CCCN(C(=O)Cc2cccc(C(F)(F)F)c2)CC1` the value was -122%; for `O=S(=O)(c1cccc(Cl)c1)N1C[C@@H]2CCN[C@@H]2C1`, 88.1%.
For `CN1CCC2(CCCN(c3nccc(C(F)(F)F)n3)C2)CC1` the value was 79.4%; for `CCc1cc(CN(Cc2cccnc2)C2CN3CCC2CC3)on1` (stereo unspecified), 3.06%; for `Cn1cc(CN2CCCC(CCc3ccc(F)c(F)c3)C2)cn1` (stereo unspecified), 71.2%.
For `CNc1ncccc1C(=O)N1CCN(C)C2(CCN(C)CC2)C1` the value was -111%; for `CC/C=C(/C)C(=O)NS(=O)(=O)c1ccc(C#N)c(C(F)(F)F)c1`, -159%.
